# Test results from PubChem BioAssay (NCI).
# About 79,000 compounds went through this panel and 15% of them were active in at least one assay; those are over-represented in the sample as a whole. Values without a mark were called inactive. Calls of active or inactive are those of the source. No stated cut-off is given here; in the data, active means growth inhibition above about 70%; inactive means the rest.
# Columns and labels:
# [1] = NCI Yeast Anticancer Drug Screen. Data for the rad50 strain (AID 155);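 further: 0% = growth of vehicle-only cultures of the same strain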; conditions: S. cerevisiae rad50 strain growth inhibition, stronger effect = higher value
# Outline: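 DNA repair mutant yeast, compound exposure, growth read-out; inhibition is taken relative to vehicle.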
# [2] = NCI Yeast Anticancer Drug Screen. Data for the mec2-1 strain (AID 157); conditions: S. cerevisiae mec2-1 strain, stronger effect = higher value
# Outline: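 Each compound was tested on mec2-1 yeast, a strain altered in DNA damage repair or cell cycle control. Growth inhibition is reported relative to vehicle.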
# [3] = NCI Yeast Anticancer Drug Screen. Data for the sgs1 mgt1 strain (AID 161);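 further: 0% = growth of cultures given vehicle only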; conditions: S. cerevisiae sgs1 mgt1 strain, stronger effect = higher value
# Outline: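 Genetically altered yeast, compound exposure, growth inhibition relative to vehicle.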
# [4] = NCI Yeast Anticancer Drug Screen. Data for the cln2 rad14 strain (AID 165);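 further: 0% = growth equal to vehicle treated cultures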; conditions: S. cerevisiae cln2 rad14 strain, stronger effect = higher value
# Outline: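 Test compounds were added to cln2 rad14 yeast cultures; inhibition of growth was then determined by comparison with vehicle treatment.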
# [5] = NCI Yeast Anticancer Drug Screen. Data for the bub3 strain (AID 167); conditions: S. cerevisiae bub3 mutant strain, stronger effect = higher value
# Outline: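 In this screen, a yeast mutant lacking normal mitotic checkpoint function is challenged with compound. Relative growth versus vehicle gives the inhibition value.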
# [6] = NCI Yeast Anticancer Drug Screen. Data for the mlh1 rad18 strain (AID 175); conditions: S. cerevisiae mlh1 rad18 strain growth inhibition, stronger effect = higher value
# Outline: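 Inhibition values reflect reduced growth of mutant yeast versus vehicle-treated controls following compound exposure; the mutations affect DNA damage repair.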
# [7] = NCI Yeast Anticancer Drug Screen. Data for the wt1 strain (AID 149);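 further: 0% = growth of vehicle-treated wt1 cultures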; conditions: S. cerevisiae wt1 strain (SPY 50644) growth inhibition, stronger effect = higher value
# Outline: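 wt1 strain grown with compound or vehicle; inhibition taken from the growth difference.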
# [8] = NCI Yeast Anticancer Drug Screen. Data for the rad50EPP+ strain (AID 151);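 further: 0% = growth of vehicle-treated control cultures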; conditions: S. cerevisiae rad50 mutant strain, stronger effect = higher value
# Outline: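 Genetically defined yeast (rad50EPP+, DNA damage repair alteration) is grown with compound, and inhibition of growth is expressed relative to vehicle-treated controls.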
# [9] = NCI Yeast Anticancer Drug Screen. Data for the rad14 strain (AID 159);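 further: 0% = growth of vehicle-treated control cultures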; conditions: S. cerevisiae rad14 strain growth inhibition, stronger effect = higher value
# Outline: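 DNA repair-defective yeast, compound-exposed; % growth inhibition derived by comparison with vehicle-treated controls.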
# [10] = NCI Yeast Anticancer Drug Screen. Data for the CLN2oe strain (AID 163);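 further: 0% = growth of vehicle-only control cultures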; conditions: S. cerevisiae CLN2oe strain, stronger effect = higher value
# Outline: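 First, the altered yeast strain was treated with each compound; second, its growth was measured; finally, inhibition was derived by comparison with vehicle controls.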
# [11] = NCI Yeast Anticancer Drug Screen. Data for the wt2 strain (AID 169);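 further: 0% = growth of vehicle-treated yeast cultures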; conditions: S. cerevisiae wt2 strain growth inhibition, stronger effect = higher value
# Outline: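 The panel's yeast strains carry defined changes in DNA repair or cell cycle genes. Each strain is grown with compound, and growth loss is scored relative to vehicle.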
# [12] = NCI Yeast Anticancer Drug Screen. Data for the mlh1 strain (AID 171);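 further: 0% = growth of vehicle-treated control cultures of the same strain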; conditions: S. cerevisiae mlh1 strain growth inhibition, stronger effect = higher value
# Outline: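 Inhibition values reflect reduced yeast growth in the presence of compound, referenced to vehicle controls, using a strain chosen for its alteration in DNA repair or cell cycle control.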
# [13] = NCI Yeast Anticancer Drug Screen. Data for the sgs1 strain (AID 173);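 further: 0% = growth of vehicle-only control cultures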; conditions: S. cerevisiae sgs1 mutant, stronger effect = higher value
# Outline: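 Vehicle-treated cultures served as reference for growth inhibition of a yeast strain altered in DNA damage repair or cell cycle control after compound exposure.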
# [14] = NCI Yeast Anticancer Drug Screen. Data for the rad18 strain (AID 177); conditions: S. cerevisiae rad18 mutant growth inhibition, stronger effect = higher value
# Outline: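 Steps: expose repair-mutant yeast to compound; measure growth; express as inhibition relative to vehicle control.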
# [15] = NCI Yeast Anticancer Drug Screen. Data for the mgt1 strain (AID 153); conditions: S. cerevisiae mgt1 mutant growth inhibition, stronger effect = higher value
# Outline: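 In the mgt1 strain, test compounds were added and growth inhibition was determined relative to vehicle-treated controls.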
# [16] = at 5.0 µM (retest, dose inferred, filed as 0.5)
# [17] = at 50.0 µM (retest, dose inferred, filed as 5.0)
compound,measurement,setting,value
c1ccc2c(NCCCCCCNc3c4ccccc4nc4ccccc34)c3ccccc3nc2c1,growth inhibition,[1]; [16],68%
same,growth inhibition,[1]; [17],89% (active)
same,growth inhibition,[1]; at 50.0 µM,75.4% (active)
same,growth inhibition,[2]; [16],43%
same,growth inhibition,[2]; [17],80% (active)
same,growth inhibition,[2]; at 50.0 µM,73.5% (active)
same,growth inhibition,[3]; [16],54%
same,growth inhibition,[3]; [17],83% (active)
same,growth inhibition,[3]; at 50.0 µM,61.5%
same,growth inhibition,[4]; [16],20%
same,growth inhibition,[4]; [17],57%
same,growth inhibition,[4]; at 50.0 µM,8.4%
same,growth inhibition,[5]; [16],56%
same,growth inhibition,[5]; [17],88% (active)
same,growth inhibition,[5]; at 50.0 µM,73.1% (active)
same,growth inhibition,[6]; [16],61%
same,growth inhibition,[6]; [17],83% (active)
CNCC(O)c1ccc(O)c(O)c1.[Pt].c1ccc([PH+](c2ccccc2)c2ccccc2)cc1.c1ccc([PH+](c2ccccc2)c2ccccc2)cc1,growth inhibition,[7]; at 1.2 µM,-1%
same,growth inhibition,[7]; at 3.7 µM,-2%
same,growth inhibition,[7]; at 11.0 µM,-2%
same,growth inhibition,[7]; at 33.0 µM,8%
same,growth inhibition,[7]; at 100.0 µM,53%
same,growth inhibition,[8]; at 1.2 µM,2%
same,growth inhibition,[8]; at 3.7 µM,-3%
same,growth inhibition,[8]; at 11.0 µM,-21%
same,growth inhibition,[8]; at 33.0 µM,11%
same,growth inhibition,[8]; at 100.0 µM,93% (active)
same,growth inhibition,[1]; at 1.2 µM,-1%
same,growth inhibition,[1]; at 3.7 µM,-3%
same,growth inhibition,[1]; [16],-8%
same,growth inhibition,[1]; at 11.0 µM,-1%
same,growth inhibition,[1]; at 33.0 µM,96% (active)
same,growth inhibition,[1]; [17],99% (active)
same,growth inhibition,[1]; at 50.0 µM,99% (active)
same,growth inhibition,[1]; at 100.0 µM,96% (active)
same,growth inhibition,[2]; at 1.2 µM,3%
same,growth inhibition,[2]; at 3.7 µM,6%
same,growth inhibition,[2]; [16],-8%
same,growth inhibition,[2]; at 11.0 µM,4%
same,growth inhibition,[2]; at 33.0 µM,65%
same,growth inhibition,[2]; [17],99% (active)
same,growth inhibition,[2]; at 50.0 µM,98.8% (active)
same,growth inhibition,[2]; at 100.0 µM,97% (active)
same,growth inhibition,[9]; at 1.2 µM,-1%
same,growth inhibition,[9]; at 3.7 µM,-3%
same,growth inhibition,[9]; at 11.0 µM,4%
same,growth inhibition,[9]; at 33.0 µM,98% (active)
same,growth inhibition,[9]; at 100.0 µM,96% (active)
same,growth inhibition,[3]; [16],-2%
same,growth inhibition,[3]; [17],-7%
same,growth inhibition,[3]; at 50.0 µM,99.1% (active)
same,growth inhibition,[10]; at 1.2 µM,0%
same,growth inhibition,[10]; at 3.7 µM,-8%
same,growth inhibition,[10]; at 11.0 µM,3%
same,growth inhibition,[10]; at 33.0 µM,93% (active)
same,growth inhibition,[10]; at 100.0 µM,96% (active)
same,growth inhibition,[4]; [16],17%
same,growth inhibition,[4]; [17],99% (active)
same,growth inhibition,[4]; at 50.0 µM,98.8% (active)
same,growth inhibition,[5]; at 1.2 µM,0%
same,growth inhibition,[5]; at 3.7 µM,1%
same,growth inhibition,[5]; [16],-18%
same,growth inhibition,[5]; at 11.0 µM,-3%
same,growth inhibition,[5]; at 33.0 µM,75% (active)
same,growth inhibition,[5]; [17],99% (active)
same,growth inhibition,[5]; at 50.0 µM,98.8% (active)
same,growth inhibition,[5]; at 100.0 µM,96% (active)
same,growth inhibition,[11]; at 1.2 µM,-2%
same,growth inhibition,[11]; at 3.7 µM,-2%
same,growth inhibition,[11]; at 11.0 µM,8%
same,growth inhibition,[11]; at 33.0 µM,98% (active)
same,growth inhibition,[11]; at 100.0 µM,98% (active)
same,growth inhibition,[12]; at 1.2 µM,-3%
same,growth inhibition,[12]; at 3.7 µM,-1%
same,growth inhibition,[12]; at 11.0 µM,8%
same,growth inhibition,[12]; at 33.0 µM,91% (active)
same,growth inhibition,[12]; at 100.0 µM,97% (active)
same,growth inhibition,[13]; at 1.2 µM,2%
same,growth inhibition,[13]; at 3.7 µM,4%
same,growth inhibition,[13]; at 11.0 µM,15%
same,growth inhibition,[13]; at 33.0 µM,86% (active)
same,growth inhibition,[13]; at 100.0 µM,97% (active)
same,growth inhibition,[6]; [16],13%
same,growth inhibition,[6]; [17],99% (active)
same,growth inhibition,[6]; at 50.0 µM,99% (active)
same,growth inhibition,[14]; at 1.2 µM,0%
same,growth inhibition,[14]; at 3.7 µM,2%
same,growth inhibition,[14]; at 11.0 µM,19%
same,growth inhibition,[14]; at 33.0 µM,80% (active)
same,growth inhibition,[14]; at 100.0 µM,96% (active)
COC1C(C)OC(OC2CC(C)(O)Cc3cc4c(c(O)c32)C(=O)c2c(O)cc3c(c2C4=O)OC2OC3(C)C(O)C(N(C)C)C2O)C(OC)C1(C)OC (stereo not given),growth inhibition,[1]; [16],69%
same,growth inhibition,[1]; [17],96% (active)
same,growth inhibition,[1]; at 50.0 µM,89.5% (active)
same,growth inhibition,[2]; [16],75% (active)
same,growth inhibition,[2]; [17],99% (active)
same,growth inhibition,[2]; at 50.0 µM,93% (active)
same,growth inhibition,[3]; [16],76% (active)
same,growth inhibition,[3]; [17],97% (active)
same,growth inhibition,[3]; at 50.0 µM,91% (active)
same,growth inhibition,[4]; [16],58%
same,growth inhibition,[4]; [17],91% (active)
same,growth inhibition,[4]; at 50.0 µM,88% (active)
same,growth inhibition,[5]; [16],77% (active)
same,growth inhibition,[5]; [17],94% (active)
same,growth inhibition,[5]; at 50.0 µM,91.5% (active)
C=C[C@H]1CN2CC[C@H]1C[C@@H]2[C@@H](O)c1ccnc2ccccc12,growth inhibition,[7]; at 1.2 µM,-1%
same,growth inhibition,[7]; at 3.7 µM,-2%
same,growth inhibition,[7]; at 11.0 µM,-4%
same,growth inhibition,[7]; at 33.0 µM,-2%
same,growth inhibition,[7]; at 100.0 µM,-2%
same,growth inhibition,[15]; at 1.2 µM,2%
same,growth inhibition,[15]; at 3.7 µM,1%
same,growth inhibition,[15]; at 11.0 µM,3%
same,growth inhibition,[15]; at 33.0 µM,0%
same,growth inhibition,[15]; at 100.0 µM,4%
same,growth inhibition,[1]; at 1.2 µM,2%
same,growth inhibition,[1]; at 3.7 µM,10%
same,growth inhibition,[1]; [16],2%
same,growth inhibition,[1]; at 11.0 µM,3%
same,growth inhibition,[1]; at 33.0 µM,2%
same,growth inhibition,[1]; [17],13%
same,growth inhibition,[1]; at 50.0 µM,-1.45%
same,growth inhibition,[1]; at 100.0 µM,-2%
same,growth inhibition,[2]; at 1.2 µM,-1%
same,growth inhibition,[2]; at 3.7 µM,3%
same,growth inhibition,[2]; [16],8%
same,growth inhibition,[2]; at 11.0 µM,4%
same,growth inhibition,[2]; at 33.0 µM,2%
same,growth inhibition,[2]; [17],7%
same,growth inhibition,[2]; at 50.0 µM,-40.6%
same,growth inhibition,[2]; at 100.0 µM,-5%
same,growth inhibition,[9]; at 1.2 µM,-3%
same,growth inhibition,[9]; at 3.7 µM,-9%
same,growth inhibition,[9]; at 11.0 µM,-2%
same,growth inhibition,[9]; at 33.0 µM,0%
same,growth inhibition,[9]; at 100.0 µM,1%
same,growth inhibition,[3]; [16],-10%
same,growth inhibition,[3]; [17],-1%
same,growth inhibition,[3]; at 50.0 µM,-11.9%
same,growth inhibition,[10]; at 1.2 µM,1%
same,growth inhibition,[10]; at 3.7 µM,2%
same,growth inhibition,[10]; at 11.0 µM,3%
same,growth inhibition,[10]; at 33.0 µM,5%
same,growth inhibition,[10]; at 100.0 µM,2%
same,growth inhibition,[4]; [16],44%
same,growth inhibition,[4]; [17],14%
same,growth inhibition,[4]; at 50.0 µM,8.55%
same,growth inhibition,[11]; at 1.2 µM,0%
same,growth inhibition,[11]; at 3.7 µM,1%
same,growth inhibition,[11]; at 11.0 µM,0%
same,growth inhibition,[11]; at 33.0 µM,-2%
same,growth inhibition,[11]; at 100.0 µM,1%
same,growth inhibition,[12]; at 1.2 µM,-2%
same,growth inhibition,[12]; at 3.7 µM,1%
same,growth inhibition,[12]; at 11.0 µM,-6%
same,growth inhibition,[12]; at 33.0 µM,-7%
same,growth inhibition,[12]; at 100.0 µM,9%
same,growth inhibition,[13]; at 1.2 µM,-3%
same,growth inhibition,[13]; at 3.7 µM,-5%
same,growth inhibition,[13]; at 11.0 µM,-6%
same,growth inhibition,[13]; at 33.0 µM,-7%
same,growth inhibition,[13]; at 100.0 µM,-6%
same,growth inhibition,[6]; [16],2%
same,growth inhibition,[6]; [17],8%
same,growth inhibition,[6]; at 50.0 µM,7.65%
same,growth inhibition,[14]; at 1.2 µM,-2%
same,growth inhibition,[14]; at 3.7 µM,-2%
same,growth inhibition,[14]; at 11.0 µM,-9%
same,growth inhibition,[14]; at 33.0 µM,-17%
same,growth inhibition,[14]; at 100.0 µM,-28%
